Among all 5,500 compounds or so, about 2,000 (36%) were called active. Another 18% or so got no clear call; they are omitted. Rule as the data show it: active = normalized growth mostly below about 0.91 (no sharp cut-off); inconclusive = no clear call, values can overlap the other calls; inactive = mostly above about 0.92. Some of the results follow.
Test: chemical genetic growth profiling, strain panel (AID 1159580);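 also: tested at 20 µM; growth read once vehicle control cultures reached saturation at 30 °C; 1 = growth at the plate median or of vehicle wells; lower values mean less growth of the strain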
Conditions: S. cerevisiae deletion strains, growth OD
[1] = locus YDL101C, strain DUN1, hits give low values
[2] = locus YHR030C, strain SLT2, hits give low values

Measured: normalized growth

Cc1ccc2nc(-c3ccc4c(c3)OCCO4)cn2c1
inactive: locus YAR019C, strain CDC15, hits give low values 0.981 | locus YBL105C, strain PKC1, hits give low values 0.98 | locus YBR135W, strain CKS1, hits give low values 0.984 | locus YBR136W, strain MEC1, hits give low values 0.983 | locus YBR160W, strain CDC28, hits give low values 0.978 | locus YDL017W, strain CDC7, hits give low values 0.985 | locus YDL028C, strain MPS1, hits give low values 0.984 | [1] 0.988 | locus YDL108W, strain KIN28, hits give low values 0.982 | locus YDL132W, strain cdc53, hits give low values 0.982 | locus YDL214C, strain PRR2, hits give low values 0.958 | locus YDR052C, strain DBF4, hits give low values 0.988 | locus YDR054C, strain cdc34, hits give low values 0.97 | locus YDR226W, strain ADK1, hits give low values 0.99 | locus YDR477W, strain SNF1, hits give low values 0.967 | locus YER123W, strain YCK3, hits give low values 0.941 | locus YER133W, strain GLC7, hits give low values 0.966 | locus YFL009W, strain cdc4, hits give low values 0.981 | locus YFL029C, strain CAK1, hits give low values 0.974 | locus YFR003C, strain YPI1, hits give low values 0.983 | locus YFR019W, strain FAB1, hits give low values 0.963 | locus YFR028C, strain CDC14, hits give low values 0.976 | locus YGR040W, strain KSS1, hits give low values 0.953 | locus YGR052W, strain FMP48, hits give low values 1.04 | locus YGR092W, strain DBF2, hits give low values 0.929 | [2] 0.986 | locus YHR079C, strain IRE1, hits give low values 0.966 | locus YHR082C, strain KSP1, hits give low values 1.01 | locus YHR205W, strain SCH9, hits give low values 0.956 | locus YIL147C, strain SLN1, hits give low values 0.983 | locus YJL095W, strain BCK1, hits give low values 0.984 | locus YJL128C, strain PBS2, hits give low values 0.969 | locus YJL157C, strain FAR1, hits give low values 0.944 | locus YJR016C, strain ILV3, hits give low values 0.983 | locus YJR066W, strain TOR1 (second series), hits give low values 0.911 | locus YJR066W, strain TOR1, hits give low values 1 | locus YKL048C, strain ELM1, hits give low values 0.959 | locus YKL067W, strain YNK1, hits give low values 0.967 | locus YKL101W, strain HSL1, hits give low values 0.951 | locus YKL193C, strain SDS22, hits give low values 0.983 | locus YKL203C, strain TOR2, hits give low values 1.01 | locus YLR113W, strain HOG1, hits give low values 0.899 | locus YLR133W, strain CKI1, hits give low values 0.956 | locus YLR403W, strain SFP1, hits give low values 0.947 | locus YML070W, strain DAK1, hits give low values 0.938 | locus YMR001C, strain CDC5, hits give low values 0.987 | locus YMR205C, strain PFK2 (second series), hits give low values 0.97 | locus YMR277W, strain FCP1, hits give low values 0.982 | locus YNL006W, strain LST8, hits give low values 0.989 | locus YNL020C, strain ARK1, hits give low values 0.961 | locus YNL161W, strain CBK1, hits give low values 0.974 | locus YNL183C, strain NPR1, hits give low values 0.996 | locus YNL207W, strain RIO2, hits give low values 0.978 | locus YNL222W, strain SSU72, hits give low values 0.979 | locus YNL307C, strain MCK1 (second series), hits give low values 0.94 | locus YOL078W, strain AVO1, hits give low values 0.98 | locus YOL136C, strain PFK27, hits give low values 0.929 | locus YOR061W, strain CKA2, hits give low values 0.966 | locus YOR119C, strain RIO1, hits give low values 0.997 | locus YOR231W, strain MKK1, hits give low values 0.932 | locus YOR329C, strain SCD5, hits give low values 0.985 | locus YPL031C, strain PHO85, hits give low values 0.958 | locus YPL153C, strain RAD53, hits give low values 0.947 | locus YPL204W, strain HRR25, hits give low values 0.935 | locus YPL209C, strain IPL1, hits give low values 0.978 | locus YPL256C, strain CLN2, hits give low values 0.923 | locus YPR025C, strain CCL1, hits give low values 0.981 | locus YPR106W, strain ISR1, hits give low values 0.973 | locus YPR111W, strain DBF20, hits give low values 0.965 | strain NNK1, hits give low values 0.975 | strain TSCII, hits give low values 0.986

COC(=O)C/C(N)=C(\C#N)C(=O)OC
inactive: locus YAL013W, strain DEP1, hits give low values 1 | locus YBR229C, strain ROT2, hits give low values 0.984 | locus YCL061C, strain MRC1, hits give low values 1.02 | [1] 1.03 | locus YDR150W, strain NUM1, hits give low values 1.01 | locus YEL061C, strain CIN8, hits give low values 0.994 | locus YGR078C, strain PAC10, hits give low values 1.05 | [2] 1.08 | locus YHR087W, strain rtc3, hits give low values 0.944 | locus YJL187C, strain SWE1, hits give low values 1.02 | locus YJR043C, strain POL32, hits give low values 1.02 | locus YJR075W, strain HOC1, hits give low values 1.01 | locus YKL190W, strain CNB1, hits give low values 0.986 | locus YLR039C, strain RIC1, hits give low values 0.993 | locus YLR058C, strain SHM2 (second series), hits give low values 0.983 | locus YLR085C, strain ARP6, hits give low values 0.995 | locus YLR262C, strain YPT6, hits give low values 0.982 | locus YML094W, strain GIM5, hits give low values 0.982 | locus YMR219W, strain ESC1, hits give low values 0.982 | locus YMR263W, strain SAP30, hits give low values 1.02 | locus YNL153C, strain GIM3, hits give low values 1.04 | locus YNL298W, strain CLA4 (second series), hits give low values 0.999 | locus YNL322C, strain KRE1, hits give low values 1.01 | locus YNR030W, strain Alg12, hits give low values 1.03 | locus YPL055C, strain LGE1, hits give low values 0.975 | locus YPL241C, strain CIN2, hits give low values 1.01 | locus YPR135W, strain CTF4, hits give low values 1.08
